Bioassay records: PubChem BioAssay, National Center for Advancing Translational Sciences (NCATS)
SW480 rereplic: A quantitative high throughput screen for small molecules that induce DNA re-replication in SW480 colon adenocarcinoma cells; SW480 DNA re-replication, Hoechst DNA content imaging, 48 h; Potency, µM (doses to about 46.1 µM), without a hit: at the highest dose re-replication activation, most hits filed as activators; hit rate 1.8% among 340,000; also: % of control where 0% means no effect; nearly all actives have a fitted effect of over 55% in size
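Cells (250 per well) received 23 nL compound or DMSO by pin tool and were kept 48 hr at 37 C, 5% CO2. Nuclei were then stained with Hoechst for 40 min and scanned for DNA content.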
KB-V1 cytotox: qHTS assay for MDR1-selective chemotherapeutics: Primary screen using the drug-selected MDR subline cells KB-V1; KB-V1 MDR cells viability, CellTiter-Glo, 72 h; Potency, µM (highest dose often 46.1 µM), hits mostly cytotoxic; hit rate 3.4% among 400,000; also: % is scaled to controls: 0 for no effect and ±100 for the full control effect; nearly all actives have a fitted effect of over 60% in size
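KB-V1 cells (P-gp-expressing MDR subline of KB-3-1) in phenol-red-free DMEM with 10% FBS were exposed to library compounds over a concentration series for 72 h at 37 degrees C. Viability read by CellTiter-Glo luminescence; concentration-effect curves fitted after normalization.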
HT1080-NT tox: qHTS for induction of synthetic lethality in tumor cells producing 2HG: qHTS for the HT-1080-NT fibrosarcoma cell line; Potency, µM (titrated, usually from 46.1 µM), without a hit: at the highest dose activity, negative = less viability, hits mostly cytotoxic; hit rate 1.6% among 360,000; HT-1080-NT fibrosarcoma viability, CellTiter-Glo ATP luminescence, 48 h;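 also: NT is the 2HG producing partner of a matched IDH1 knockdown line; 0% = DMSO-treated cells and -100% = media-only wells without cells; nearly all actives have a fitted effect of over 55% in size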
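HT-1080-NT fibrosarcoma cells (2HG-overproducing), 750 cells/well in RPMI with 5% FBS, dosed after 2 h and incubated 48 h at 37C. CellTiter-Glo luminescence normalized to DMSO and no-cell wells; concentration-response curves fitted and classed.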
HT1080 IDH1KD tx: qHTS for induction of synthetic lethality in tumor cells producing 2HG: qHTS for the HT-1080-IDH1KD cell line; HT-1080 IDH1 knockdown viability, ATP luminescence, 48 h; hit rate 2% among 360,000; Potency, µM (doses to about 46.1 µM), inactives show at the highest dose activity, negative = toxicity, hits mostly cytotoxic;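 also: 0% = DMSO wells and -100% = cell-free medium wells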
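Using the IDH1-knockdown HT-1080 line run in the same batch and compound series as the NT line, viability after 48 h at 37 °C was determined by CellTiter-Glo luminescence and expressed as % activity.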
MCF10A rereplic: A quantitative high throughput screen for small molecules that induce DNA re-replication in MCF 10a normal breast cells; MCF 10A DNA re-replication, Hoechst nuclear intensity, 48 h; Potency, µM (top dose mostly 46.1 µM), without a hit: at the top dose activity, positive = re-replication, usual class: activators; hit rate 2.9% among 350,000; also: % of control where 0% means no effect; nearly all actives have a fitted effect of over 50% in size
KB-3-1 cytotox: qHTS assay for MDR1-selective chemotherapeutics: Primary screen using the parental adenocarcinoma cell KB-3-1. hit rate 1.4% among 400,000. Potency, µM (top dose mostly 46.1 µM), actives largely listed as cytotoxic. AID 1347075, 2019. KB-3-1 viability, CellTiter-Glo ATP luminescence, 72 h; also: % is scaled to controls: 0 for no effect and ±100 for the full control effect; nearly all actives have a fitted effect of over 60% in size
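Parental KB-3-1 viability, qHTS format: 72 h compound exposure, 37 °C; CellTiter-Glo; media-only wells and DMSO plates as controls; concentration-effect fits on corrected data.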
The depositor's hits bear a star; i = inactive; ? = inconclusive; . = not tested or not shown; [ ] = remark or other dose. In the library only some 8% were active in any assay of this set; here they are far more common. Calls follow the shape of the dose curve; as a rule, active = well fitted curve in the direction sought with a large enough effect; inconclusive = small, poorly fitted or top-dose-only effect, or another doubt; inactive = no such curve, though single readings can be large; an effect the other way counts as inactive or inconclusive. Potency is read from the fitted curve at half-maximal effect.

SMILES | SW480 rereplic | KB-V1 cytotox | HT1080-NT tox | HT1080 IDH1KD tx | MCF10A rereplic | KB-3-1 cytotox
CCOc1cc(N2CCOCC2)c(OCC)cc1NC(=O)COC(=O)C1CCCN1S(=O)(=O)c1ccccc1F (stereo unspecified) | 24% | i | -15% | ? | -7% | i
Cc1ccnc(NC(=O)C2CCCN(c3ncnc4c3nc3n4CCCCC3)C2)c1 (stereo unspecified) | -5% | i | -5% | 22% | ? | i
CCc1ccc(N2CC(C(=O)OCC(=O)Nc3ccc(C(C)=O)cc3)CC2=O)cc1 (stereo unspecified) | -15% | ? | 8% | 13% | 1% | i
Oc1c(C(c2ccccn2)N2CCC(Cc3ccccc3)CC2)cc(Cl)c2cccnc12 (stereo unspecified) | ? | 2.6µM* | ? | 21µM* | 16µM* | ?
CCOC(=O)c1ccc(NC2=CC(=O)C(=O)c3ccccc32)cc1 | ? | ? | -25% | -16% | 13µM* | ?
O=c1[nH]c(N/N=C\c2ccc3c(c2)OCO3)nc2ccccc12 | 4% | i | 2% | -11% | 19% | ?
O=[N+]([O-])c1cc(Cl)cc2c1nc(NCCO)c1ccccc12 | ? | ? | ? | ? | 18% | 18µM*
Cc1ccc(/C=N/NC(=O)c2nnn(-c3nonc3N)c2CSc2ccccc2)s1 | 13µM* | i | 11% | 27% | 21µM* | i
CC(=O)N/C(=C/c1ccccc1)c1ccccc1 | ? | i | 11% | 10% | -1% | i
C/C(N)=C(/C#N)C(=O)CSc1nnc(SCc2ccc(Cl)cc2)s1 | 4% | ? | -17% | 21µM* | -9% | i
O=C(c1ccc(CS(=O)c2cccc(Cl)c2)o1)N1CCN(c2ccccn2)CC1 (stereo unspecified) | 25% | ? | ? | ? | ? | 7.3µM*
O=C(c1ccc(Cl)cc1)c1c[nH]c(C(=O)NNc2cccc(Cl)n2)c1 | ? | i | 23µM* | ? | ? | i
Cc1onc(C(=O)N2CCN(c3ccccc3)CC2)c1[N+](=O)[O-] | ? | i | -8% | -2% | -1% | i
CC(C)c1ccc(NC(=O)C2CCN(C(=O)c3ccc(F)cc3)CC2)cc1 | . | ? | . | . | . | i
Cc1csc2c(NC3CCN(Cc4ccccc4)CC3)ncnc12 | -2% | i | -3% | -13% | 8% | i
COc1ccc(C(=O)Nc2nccs2)cc1 | -1% | i | 15% | -1% | 5% | i
COc1ccccc1NC(=O)C(=O)N1N=C(C(C)C)CC1(O)C(F)(F)F (stereo unspecified) | 2% | i | ? | ? | 8.2µM* | i
Cc1ccc(NC(=O)c2cccs2)cc1[N+](=O)[O-] | 6% | ? | -18% | -22% | 5% | i
O=C(CSc1ccc(Cl)cc1)Nc1cccc(-c2nc3ncccc3o2)c1 | 3% | 15µM* | 16% | -4% | 12% | ?
Clc1ccc(Cn2c(/C=C/c3ccco3)nc3ccccc32)cc1 | 16% | i | ? | ? | 21µM* | i
O=C(CCN1CCOCC1)c1ccccc1 | 199% | i | ? | ? | 2.6µM* | i
CCOc1ccc(/C=N/n2c(C3CCCCC3)n[nH]c2=S)cc1 | -15% | i | 8% | 7% | 10µM* | i
COCCn1c(SCC(=O)Nc2ccc(C(C)=O)cc2)nc2c([nH]c3ccccc32)c1=O | 13% | i | ? | ? | 5% | ?
CCOC(=O)C1=C(c2ccccc2)OC(N)=C(C#N)C1C(C)C (stereo unspecified) | -4% | i | -5% | -8% | 3% | i
Oc1ccc(Br)c(CN2CCN(c3ncc(Cc4ccccc4)cn3)CC2)c1 | . | 18µM* | ? | ? | . | 21µM*
SMILES | SW480 rereplic | KB-V1 cytotox | HT1080-NT tox | HT1080 IDH1KD tx | MCF10A rereplic | KB-3-1 cytotox
Cc1[nH]n2c(=O)cc(C(C)(C)C)nc2c1-c1ccccc1 | ? | ? | -26% | ? | ? | 7.3µM*
Cn1c(=O)c2cc(NC(=O)CC(C)(C)C)ccc2n1-c1ccccc1F | . | i | ? | 22% | . | i
CN(C(=O)c1ccc(NC(=O)Cc2cccc(NC(=O)C3CCCN(C(=O)c4ccccc4)C3)c2)cc1)C1CC1 (stereo unspecified) | 10%[9.22 µM] | i | 8% | 3% | 29% | i
CN(CC(=O)Nc1ccc(F)cc1)C(=O)COC(=O)c1ccc(=O)n(Cc2ccccc2)n1 | -26% | i | 1% | 0% | 0% | i
Cc1ccc(CNC(=O)CSCC(=O)O)cc1 | -7% | i | 9% | 3% | ? | i
O=C(COC(=O)c1ccc(Br)cc1)NCCN1C(=O)CSC1=O | 8% | i | 20% | 16% | -8% | i
COc1cc2c(NC3CCN(C(C)C)CC3)nc(N3CCCN(C)CC3)nc2cc1OCCOCCN1CCCC1 | . | i | . | . | . | 12µM*
O=C(c1ccc(Cl)cc1)c1oc2ccccc2c1CS(=O)(=O)c1ccccc1 | -2% | 6.5µM* | 14% | 2% | ? | i
CSc1ccc(Cn2c(C)c(C(=O)NCc3cccc(C)c3)sc2=O)cc1 | . | 9.2µM* | -9% | ? | . | i
CC(C)(C=O)C1=CC(=O)c2ccccc2C1=O | 7.3µM* | i | -29% | 13µM* | 13µM* | i
CCC1CCCCN1CCCNC(=O)C1CCN(Cc2nc(-c3ccc(Cl)cc3)oc2C)CC1 (stereo unspecified) | 4% | i | 18µM* | ? | ? | ?
COC(=O)c1ccc2nc(NC(=O)C(C)C)sc2c1 | 1% | i | -14% | ? | -11% | i
Cc1nc(-c2cccnc2)sc1C(=O)Nc1ccc(C(F)(F)F)cc1 | -6% | ? | -1% | -11% | -1% | i
CC(=O)Nc1ccc(NC(=O)C(C)OC(=O)CNS(=O)(=O)c2cccc(Cl)c2)cc1 (stereo unspecified) | -19% | ? | 4% | 13% | 1% | i
CCOC(=O)c1nn(-c2ccccc2C)c2nc(Nc3ccccc3)cc(=O)n12 | 0% | i | -9% | -7% | 14% | i
